System: RIVA
Experiment: growth inhibition by drug alone (1 - RLU/untreated control) (fraction); higher = stronger inhibition
Settings: 177Lu-lilotomab satetraxetan 0 ug/ml
Protocol: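 RIVA (RI-1) ABC-DLBCL cells were pretreated or not for 18 h with 0.5 ug/ml 177Lu-lilotomab satetraxetan (600 MBq/mg), washed and seeded (3000 cells/well) on 384-well plates pre-printed with the Selleck Cambridge Cancer Compound library. Viability was read by RealTime-Glo luminescence on days 3-6 after seeding. Effect = 1 - RLU/mean RLU of the 48 untreated no-drug control wells per plate; Bliss score = (M-E)/(1-Fa).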

Row | Structure (SMILES) | growth inhibition by drug alone (10 nM, time (day): 3) | growth inhibition by drug alone (10 nM, time (day): 4) | growth inhibition by drug alone (10 nM, time (day): 5) | growth inhibition by drug alone (10 nM, time (day): 6) | growth inhibition by drug alone (100 nM, time (day): 3) | growth inhibition by drug alone (100 nM, time (day): 4) | growth inhibition by drug alone (100 nM, time (day): 5) | growth inhibition by drug alone (100 nM, time (day): 6)
1 | COc1cc(Nc2c(C#N)cnc3cc(OCCCN4CCN(C)CC4)c(OC)cc23)c(Cl)cc1Cl [Bosutinib (SKI-606)] | -0.0137 | -0.0501 | -0.131 | -0.404 | -0.377 | -0.355 | -0.406 | -0.598
2 | O=NN(CCCl)C(=O)NC1CCCCC1 [Lomustine (CeeNU)] | -0.055 | -0.0849 | -0.137 | -0.324 | -0.313 | -0.232 | -0.254 | -0.408
3 | OC[C@H]1O[C@@H](n2cnc3c2N=CNC[C@H]3O)C[C@@H]1O [Pentostatin] | 0.0173 | -0.0212 | -0.109 | -0.624 | -0.427 | -0.321 | -0.314 | -0.387
4 | COC(=O)c1ccc2c(C(=Nc3ccc(N(C)C(=O)CN4CCN(C)CC4)cc3)c3ccccc3)c(O)[nH]c2c1 [BIBF1120 (Vargatef)] | -0.119 | -0.148 | -0.188 | -0.27 | -0.285 | -0.322 | -0.347 | -0.414
5 | Nc1nc(F)nc2c1ncn2[C@@H]1O[C@H](CO)[C@@H](O)[C@@H]1O [Fludarabine (Fludara)] | 0.0792 | 0.0421 | 0.0106 | -0.266 | -0.264 | -0.213 | -0.187 | -0.228

Reference: the supplement of paper PMC6897291
